# What was measured:
# [1] = target: Protein kinase C eta type (Homo sapiens) (UniProt P24723); details: at 1 µM
# [2] = target: Protein kinase C eta type (Homo sapiens) (UniProt P24723); details: at 10 µM
# [3] = target: Protein kinase C theta type (Homo sapiens) (UniProt Q04759); details: at 1 µM
# [4] = target: Protein kinase C theta type (Homo sapiens) (UniProt Q04759); details: at 10 µM
# [5] = target: T1, Protein kinase C iota type (Homo sapiens) (UniProt P41743); details: at 1 µM
# T1 sequence (whole entry): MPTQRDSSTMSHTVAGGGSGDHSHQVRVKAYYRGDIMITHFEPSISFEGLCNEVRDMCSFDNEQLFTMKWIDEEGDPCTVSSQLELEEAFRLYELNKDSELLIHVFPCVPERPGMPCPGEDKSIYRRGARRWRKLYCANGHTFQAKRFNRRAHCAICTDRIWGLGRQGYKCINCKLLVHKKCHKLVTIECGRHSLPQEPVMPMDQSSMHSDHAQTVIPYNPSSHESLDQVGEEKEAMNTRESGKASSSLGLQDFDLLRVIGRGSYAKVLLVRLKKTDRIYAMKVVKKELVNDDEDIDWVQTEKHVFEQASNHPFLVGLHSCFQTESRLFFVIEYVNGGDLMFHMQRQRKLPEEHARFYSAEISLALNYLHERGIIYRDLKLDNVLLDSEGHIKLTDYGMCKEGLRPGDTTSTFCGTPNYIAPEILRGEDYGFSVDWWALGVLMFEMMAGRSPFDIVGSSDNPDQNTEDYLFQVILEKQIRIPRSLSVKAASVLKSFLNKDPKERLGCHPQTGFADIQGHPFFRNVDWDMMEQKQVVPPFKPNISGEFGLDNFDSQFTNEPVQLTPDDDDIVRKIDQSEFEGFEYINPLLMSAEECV
# [6] = target: T1, Protein kinase C iota type (Homo sapiens); details: at 10 µM
# [7] = target: T2, Serine/threonine-protein kinase D1 (Homo sapiens) (UniProt Q15139); details: at 1 µM
# T2 sequence (whole entry): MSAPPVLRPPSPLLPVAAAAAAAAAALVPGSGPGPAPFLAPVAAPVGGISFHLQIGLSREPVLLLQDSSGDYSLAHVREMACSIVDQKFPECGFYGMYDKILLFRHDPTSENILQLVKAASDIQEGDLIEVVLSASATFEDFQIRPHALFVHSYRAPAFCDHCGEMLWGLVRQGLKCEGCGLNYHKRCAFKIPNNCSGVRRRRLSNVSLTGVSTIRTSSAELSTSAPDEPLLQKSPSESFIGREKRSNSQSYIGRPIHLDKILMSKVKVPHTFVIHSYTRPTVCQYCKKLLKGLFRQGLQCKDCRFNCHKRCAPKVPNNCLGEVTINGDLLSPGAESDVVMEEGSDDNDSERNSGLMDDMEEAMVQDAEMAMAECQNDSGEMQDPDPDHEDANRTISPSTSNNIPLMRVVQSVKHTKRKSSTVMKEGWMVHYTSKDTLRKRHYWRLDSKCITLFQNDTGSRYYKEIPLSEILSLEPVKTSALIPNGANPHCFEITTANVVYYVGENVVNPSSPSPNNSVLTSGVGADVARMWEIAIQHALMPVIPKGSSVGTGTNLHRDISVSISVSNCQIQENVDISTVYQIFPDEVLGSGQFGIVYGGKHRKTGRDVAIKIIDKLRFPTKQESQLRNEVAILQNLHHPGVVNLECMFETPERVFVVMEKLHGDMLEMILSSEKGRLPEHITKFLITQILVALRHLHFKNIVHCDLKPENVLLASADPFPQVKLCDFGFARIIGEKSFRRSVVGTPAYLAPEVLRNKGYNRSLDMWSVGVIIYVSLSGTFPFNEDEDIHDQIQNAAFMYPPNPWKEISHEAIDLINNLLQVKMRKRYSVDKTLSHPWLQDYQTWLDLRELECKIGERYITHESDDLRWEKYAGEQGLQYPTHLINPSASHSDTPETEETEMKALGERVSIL
# [8] = target: T2, Serine/threonine-protein kinase D1 (Homo sapiens); details: at 10 µM
# [9] = target: T3, Serine/threonine-protein kinase D2 (Homo sapiens) (UniProt Q9BZL6); details: at 1 µM
# T3 sequence (whole entry): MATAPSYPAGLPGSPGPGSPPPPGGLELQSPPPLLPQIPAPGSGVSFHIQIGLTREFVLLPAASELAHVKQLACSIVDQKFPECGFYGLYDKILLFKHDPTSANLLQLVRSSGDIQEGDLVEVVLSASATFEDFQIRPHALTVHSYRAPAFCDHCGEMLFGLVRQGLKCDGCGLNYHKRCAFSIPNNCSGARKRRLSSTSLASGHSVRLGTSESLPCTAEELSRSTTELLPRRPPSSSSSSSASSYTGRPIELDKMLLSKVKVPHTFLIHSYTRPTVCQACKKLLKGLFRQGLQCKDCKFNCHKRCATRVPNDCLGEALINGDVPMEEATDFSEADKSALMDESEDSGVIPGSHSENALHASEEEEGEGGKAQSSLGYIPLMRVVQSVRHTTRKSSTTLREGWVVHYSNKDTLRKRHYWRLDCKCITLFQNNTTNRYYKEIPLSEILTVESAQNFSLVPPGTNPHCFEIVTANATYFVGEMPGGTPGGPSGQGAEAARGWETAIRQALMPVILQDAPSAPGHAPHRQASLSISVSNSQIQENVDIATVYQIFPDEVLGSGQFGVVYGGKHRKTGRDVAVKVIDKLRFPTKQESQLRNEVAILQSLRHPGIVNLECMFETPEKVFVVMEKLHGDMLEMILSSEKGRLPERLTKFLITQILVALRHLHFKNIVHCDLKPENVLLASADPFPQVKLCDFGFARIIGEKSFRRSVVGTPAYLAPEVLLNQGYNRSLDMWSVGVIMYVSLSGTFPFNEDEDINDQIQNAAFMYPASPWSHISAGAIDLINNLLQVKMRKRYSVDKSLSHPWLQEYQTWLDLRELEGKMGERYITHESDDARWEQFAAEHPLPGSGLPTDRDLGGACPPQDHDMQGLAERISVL
# [10] = target: T3, Serine/threonine-protein kinase D2 (Homo sapiens); details: at 10 µM
# Chain of Protein kinase C eta type (Homo sapiens) (P24723 whole entry): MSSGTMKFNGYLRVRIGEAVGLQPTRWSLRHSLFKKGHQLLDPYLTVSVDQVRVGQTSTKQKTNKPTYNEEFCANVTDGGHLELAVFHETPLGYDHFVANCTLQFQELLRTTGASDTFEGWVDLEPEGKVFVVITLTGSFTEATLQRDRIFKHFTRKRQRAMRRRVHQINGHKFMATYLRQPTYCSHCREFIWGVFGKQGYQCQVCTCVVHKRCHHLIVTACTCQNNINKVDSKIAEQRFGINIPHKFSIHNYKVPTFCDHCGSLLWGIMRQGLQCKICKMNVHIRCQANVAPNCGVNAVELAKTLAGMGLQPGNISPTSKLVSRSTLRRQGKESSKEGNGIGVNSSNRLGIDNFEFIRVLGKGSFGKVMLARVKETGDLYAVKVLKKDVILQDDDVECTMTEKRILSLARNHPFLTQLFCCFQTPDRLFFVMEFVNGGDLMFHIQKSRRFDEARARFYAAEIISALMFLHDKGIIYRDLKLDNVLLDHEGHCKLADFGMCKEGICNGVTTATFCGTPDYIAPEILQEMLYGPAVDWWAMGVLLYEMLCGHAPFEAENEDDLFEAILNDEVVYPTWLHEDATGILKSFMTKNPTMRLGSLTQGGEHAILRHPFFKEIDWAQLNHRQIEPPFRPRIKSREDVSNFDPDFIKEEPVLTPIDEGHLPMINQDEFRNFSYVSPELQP
# Chain of Protein kinase C theta type (Homo sapiens) (Q04759 whole entry, looked up): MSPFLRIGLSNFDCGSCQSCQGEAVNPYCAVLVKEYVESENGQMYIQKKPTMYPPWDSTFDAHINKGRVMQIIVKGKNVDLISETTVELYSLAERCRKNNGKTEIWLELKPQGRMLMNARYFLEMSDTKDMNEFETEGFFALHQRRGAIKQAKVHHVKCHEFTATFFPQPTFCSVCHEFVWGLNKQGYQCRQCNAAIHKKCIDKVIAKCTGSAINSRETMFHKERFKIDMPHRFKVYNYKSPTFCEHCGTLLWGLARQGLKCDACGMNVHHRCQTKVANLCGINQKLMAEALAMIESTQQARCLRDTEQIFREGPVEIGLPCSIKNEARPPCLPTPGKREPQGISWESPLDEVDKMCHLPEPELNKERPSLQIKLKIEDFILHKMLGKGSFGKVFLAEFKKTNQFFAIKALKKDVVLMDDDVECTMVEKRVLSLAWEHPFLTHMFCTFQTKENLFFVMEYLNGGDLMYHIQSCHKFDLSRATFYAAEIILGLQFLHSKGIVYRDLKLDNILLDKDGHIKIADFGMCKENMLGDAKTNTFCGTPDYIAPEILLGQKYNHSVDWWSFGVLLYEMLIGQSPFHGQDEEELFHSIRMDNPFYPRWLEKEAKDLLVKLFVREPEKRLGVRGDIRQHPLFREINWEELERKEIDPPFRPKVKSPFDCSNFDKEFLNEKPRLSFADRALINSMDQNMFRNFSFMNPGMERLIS
Compound,residual activity [1],residual activity [2],residual activity [3],residual activity [4],residual activity [5],residual activity [6],residual activity [7],residual activity [8],residual activity [9],residual activity [10]
CN(C)c1ccc(/C=C2\C(=O)Nc3ccccc32)cc1,102%,93%,117%,85%,92% (inactive),78%,96%,81%,103%,114%
COc1cc2ncnc(Nc3ccc(Oc4ccccc4)cc3)c2cc1OC,98%,83%,108%,112%,90% (inactive),76%,95%,103%,106%,106%
COc1cc2ncnc(N3CCN(C(=O)Nc4ccc(Oc5ccccc5)cc4)CC3)c2cc1OC,98%,74%,94%,108%,90% (inactive),99%,102%,66%,103%,99%
C[C@@H](N)[C@H]1CC[C@H](C(=O)Nc2ccncc2)CC1,26%,5%,63%,17%,101% (inactive),93%,100%,–,–,112%
CC#CC(=O)Nc1cc2c(Nc3ccc(F)c(Cl)c3)ncnc2cn1,90%,84%,96%,96%,87% (inactive),106%,89%,84%,105%,114%
COc1ccc(OC)c2c(=S)c3ccccc3[nH]c12,77%,63%,81%,89%,109% (inactive),80%,96%,73%,108%,84%
CO[C@@H]1[C@H](N(C)C(=O)c2ccccc2)C[C@H]2O[C@]1(C)n1c3ccccc3c3c4c(c5c6ccccc6n2c5c31)C(=O)NC4,84%,29%,15%,11%,79% (inactive),85%,85%,–,101%,92%
CCN(CC)C(=O)c1ccc(Nc2nc(OCC3CCCCC3)c3nc[nH]c3n2)cc1,–,55%,78%,39%,99% (inactive),103%,72%,23%,93%,51%
Nc1cccc(-c2cc3c(Oc4cccc(O)c4)ncnc3[nH]2)c1,83%,64%,88%,57%,–,99%,80%,51%,99%,54%
O=C1NC(=O)/C(=C/c2ccc3c(c2)OC(F)(F)O3)S1,120%,89%,109%,100%,90% (inactive),80%,105%,77%,107%,99%
Oc1ccc(-c2nc(-c3ccc(F)cc3)c(-c3ccncc3)[nH]2)cc1,100%,70%,101%,75%,109% (inactive),105%,94%,36%,102%,81%
COc1cc2ncnc(Nc3ccc(O)c(Br)c3)c2cc1OC,94%,69%,83%,81%,88% (inactive),106%,47%,16%,93%,79%
Cn1nc2c3c(cccc31)C(=O)c1ccccc1-2,88%,89%,97%,86%,105% (inactive),105%,61%,54%,108%,92%
N#CCCc1ccc2c(c1)-c1[nH]c3ccc([N+](=O)[O-])cc3c1CC(=O)N2,–,–,–,–,–,67%,–,76%,–,–
Cn1cc(/C=C2\C(=O)Nc3ccc(S(N)(=O)=O)cc32)c2ccccc21,96%,98%,84%,49%,110% (inactive),87%,84%,59%,103%,103%
CNc1cc2c(Nc3cccc(Br)c3)ncnc2cn1,80%,90%,100%,94%,94% (inactive),102%,86%,49%,104%,98%
COc1cc2ncnc(Nc3ccc(NC(=O)c4ccccc4)cc3)c2cc1OC,137%,95%,–,101%,101% (inactive),66%,–,88%,100%,106%
O=C1NC(=O)c2cc(Nc3ccc(F)cc3)c(Nc3ccc(F)cc3)cc21,91%,80%,87%,62%,91% (inactive),106%,94%,72%,101%,89%
O=C(Nc1cccc(Nc2nccc(Nc3cccc(C(F)(F)F)c3)n2)c1)C1CC1,107%,84%,102%,82%,84% (inactive),77%,101%,125%,99%,96%

Compound,residual activity [1],residual activity [2],residual activity [3],residual activity [4],residual activity [5],residual activity [6],residual activity [7],residual activity [8],residual activity [9],residual activity [10]
COc1cc2ncc(-c3ccccc3)nc2cc1OC,–,–,–,–,–,68%,–,–,96%,99%
Cc1cccc(-c2[nH]c(C(C)(C)C)nc2-c2ccc3c(c2)OCO3)n1,84%,80%,96%,95%,85% (inactive),76%,–,72%,103%,106%
Nc1nc(Nc2ccc(S(N)(=O)=O)cc2)nn1C(=S)Nc1c(F)cccc1F,30%,4%,10%,2%,–,80%,2%,4%,45%,6%
COc1ccc(C(=O)Nc2sc3c(c2C(N)=O)CCCC3)cc1OC,98%,77%,89%,84%,89% (inactive),107%,89%,96%,103%,108%
Cc1cc2ncc(-c3ccccc3)nc2cc1C,107%,84%,110%,102%,83% (inactive),78%,–,–,104%,110%
O=C1NC(=O)c2c1c1c3ccccc3[nH]c1c1[nH]c3cc(Br)ccc3c21,72%,89%,80%,91%,102% (inactive),–,111%,72%,103%,90%
COc1ccc(S(=O)(=O)N(CCO)c2ccccc2CN(C)C/C=C/c2ccc(Cl)cc2)cc1,78%,89%,89%,93%,117% (inactive),110%,83%,77%,102%,99%
N#CC(C#N)=C(N)/C(C#N)=C/c1ccc(O)cc1,118%,81%,–,–,81% (inactive),75%,93%,–,–,–
O=C1Nc2cc(Br)ccc2/C1=C1/Nc2ccccc2/C1=N\O,76%,74%,87%,75%,110% (inactive),112%,90%,100%,101%,95%
CC(=O)O/N=C1\C(=C2\C(=O)Nc3cc(Br)ccc32)Nc2ccccc21,101%,106%,97%,96%,104% (inactive),103%,85%,–,104%,102%
O=C(Nc1cccc(Nc2cc(Nc3cccc(C(F)(F)F)c3)ncn2)c1)C1CC1,117%,87%,–,80%,97% (inactive),111%,99%,88%,107%,110%
c1ccc(-c2n[nH]c3c2oc2ccccc23)cc1,91%,85%,98%,96%,90% (inactive),79%,–,72%,–,–
N#Cc1cnc2cnc(NCc3cccnc3)cc2c1Nc1ccc(F)c(Cl)c1,85%,83%,4%,5%,–,–,80%,39%,101%,91%
O=C1Nc2ccc(Br)cc2/C1=C\c1cc2c([nH]1)CCCC2,102%,73%,100%,99%,84% (inactive),78%,–,–,–,106%
c1ccc2c(-c3ccncc3)c[nH]c2c1,64%,17%,88%,70%,89% (inactive),67%,87%,69%,104%,106%
CN(C)CCCn1cc(C2=C(c3c[nH]c4ccccc34)C(=O)NC2=O)c2ccccc21,–,–,–,–,74% (inactive),47%,108%,43%,–,82%
Cc1ccc(NC2=CC(=O)c3sc(C)nc3C2=O)cc1,83%,86%,88%,87%,106% (inactive),103%,76%,73%,105%,85%
Cc1cc(Nc2nc(-c3ccccc3)nc3ccccc23)n[nH]1,–,–,64%,26%,112% (inactive),107%,–,–,110%,104%
O=C1Nc2ccccc2/C1=C1/Nc2ccccc2/C1=N\OCCC(O)CO (stereo unspecified),–,–,66%,29%,113% (inactive),–,73%,32%,101%,76%

# From ChEMBL document CHEMBL2218924, “A broad activity screen in support of a chemogenomic map for kinase signalling research and drug discovery” (Biochem J, 2013)
